Test results from PubChem BioAssay (NCI).
Several values for one entry are separate records, joined by “and”; a condition that tells them apart may be missing. Equal entries are not always repeated. About 83,000 compounds went through this panel and 20% of them were active in at least one assay; those are over-represented in the sample as a whole.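 Single-concentration screen, 48 h exposure, 96-well plates. Endpoint: percent growth. Below 10 = active.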 A number with no mark means an inactive call. Activity calls are given as the source filed them.

Experiments:
Test in all cases: NCI-60 one-dose screen, 48 h (100 = growth as untreated, 0 = no growth, -100 = all killed)
Settings in all cases: 10 µM unless noted
SK-MEL-2 melanoma = test system: SK-MEL-2 melanoma
EKVX NSCLC = test system: EKVX NSCLC
SN12C renal = test system: SN12C renal
UO-31 renal = test system: UO-31 renal
TK-10 renal = test system: TK-10 renal
ACHN renal = test system: ACHN renal
CAKI-1 renal = test system: CAKI-1 renal
A498 renal = test system: A498 renal
CCRF-CEM leukemia = test system: CCRF-CEM leukemia
MOLT-4 leukemia = test system: MOLT-4 leukemia
SR leukemia = test system: SR leukemia
RPMI-8226 leukemia = test system: RPMI-8226 leukemia
OVCAR-8 ovarian = test system: OVCAR-8 ovarian
OVCAR-5 ovarian = test system: OVCAR-5 ovarian
OVCAR-4 ovarian = test system: OVCAR-4 ovarian
SK-OV-3 ovarian = test system: SK-OV-3 ovarian
IGROV1 ovarian = test system: IGROV1 ovarian
OVCAR-3 ovarian = test system: OVCAR-3 ovarian
HS 578T breast = test system: HS 578T breast
NCI/ADR-RES ovarian = test system: NCI/ADR-RES ovarian

Row | SMILES | growth (SK-MEL-2 melanoma) | growth (EKVX NSCLC) | growth (SN12C renal) | growth (UO-31 renal) | growth (TK-10 renal) | growth (ACHN renal) | growth (CAKI-1 renal) | growth (A498 renal) | growth (CCRF-CEM leukemia) | growth (MOLT-4 leukemia) | growth (SR leukemia) | growth (RPMI-8226 leukemia) | growth (OVCAR-8 ovarian) | growth (OVCAR-5 ovarian) | growth (OVCAR-4 ovarian) | growth (SK-OV-3 ovarian) | growth (IGROV1 ovarian) | growth (OVCAR-3 ovarian) | growth (HS 578T breast) | growth (NCI/ADR-RES ovarian)
1 | Cc1ccc(/C=C(\C#N)c2cc3ccccc3[nH]2)cc1 | 48.8% | 74.7% | 50.3% | 69.8% | 82.6% | 85.6% | 45.6% | 57.2% | 46% | 30.6% | 16.2% | 60.2% | 63% | 65.2% | 71.6% | 67.1% | 55.3% | 29.7% | 61.9% | 16.1%
2 | COC(=O)c1c2c(c(C)[n+]([O-])c1C)C(=O)C(NCCN1CCOCC1)=CC2=O | 78.2% | 65.8% | 59% | 82.2% | 111% | 85.5% | 73% | 129% | 80.2% | 88.1% | 66.9% | 91.9% | 61.7% | 89.1% | 35.4% | 103% | 63.4% | 5.12% (active) | 101% | 91.7%
3 | COC(=O)c1nc(-c2ccc(C)cc2)oc1Sc1ccc(C)cc1 | 104% | 105% | 96% | 82.6% | 106% | 96.1% | 95% | 130% | 86.9% | 71.7% | 76.1% | 81.4% | 98.5% | 97.8% | 101% | 92.1% | 110% | 108% | 108% | 108%
4 | Clc1ccc(CNc2ccc3nc(CCC4CCCCC4)[nH]c3c2)cc1 | 85.6% | 75.6% | 59.1% | 29.9% | 83.6% | 76.6% | 50.4% | 45.8% | 41.4% | 39.1% | 26.2% | -6.18% (active) | 65.3% | 53% | 32.3% | 78.9% | 45.9% | 69.6% | 78.8% | 54.7%
5 | CCOc1ccc(C(=O)Cc2ccccc2)cc1 | 103% and 118% | 98.5% and 101% | 103% and 105% | 91.3% and 107% | 85.1% and 92.3% | 107% and 115% | 103% and 99.6% | 79.6% and 87.5% | 97.6% | 94.4% and 99.2% | 93.4% and 92.3% | 106% and 95% | 109% and 106% | 103% and 109% | 105% and 106% | 121% and 117% | 116% and 110% | 120% and 125% | 107% | 107% and 104%
6 | Cc1cc(N2CCCCC2)nc(NCc2cc(Nc3ccnc4cc(Cl)ccc34)ccc2F)n1 | -42.7% (active) | 38.6% | -71% (active) | -46.9% (active) | -21.5% (active) | -82% (active) | 19.1% | -17.3% (active) | -19.2% (active) | -24.8% (active) | -21.3% (active) | -38.9% (active) | -15% (active) | -42.1% (active) | -4.79% (active) | 72.6% | 10.2% | -79.5% (active) | 14.9% | 6.86% (active)
7 | Nn1c(-c2ccc(Cl)cc2)nc2c(-c3ccc(Cl)cc3)nc3ccc(Cl)cc3c2c1=O | 73.3% | 6.86% (active) | -3.15% (active) | -24.9% (active) | 0.823% (active) | 4.66% (active) | 14.7% | 21.3% | -15.8% (active) | 32.3% | -62.1% (active) | 30.1% | 11.6% | 68.7% | -78.1% (active) | 20.3% | 7.14% (active) | -81.5% (active) | -14.1% (active) | 52.4%
